Experimental findings from the supplement of paper PMC13380429 are described below.

The subject of test [1] is Vero E6 infected with SARS-CoV-2. Briefly: morphology score (similarity to uninfected cells); higher = more like uninfected cells. The following applies: 24 h.
Test [2] has the same test system. The test can be described thus: SARS-CoV-2 infection rate relative to infected DMSO; higher = more infection, active = 60 or less. The following applies: 24 h.

Each structure is given as a SMILES string.

`CCc1cnn2c(NCc3ccc[n+]([O-])c3)cc(N3CCCC[C@H]3CCO)nc12` [dinaciclib] (0.833333 µM): the morphology score in test [1] was -0.154. The SARS-CoV-2 infection rate in test [2] was 116% (inactive).

In test [1], `Cc1ccccc1/N=N/c1ccc(NC(=O)c2ccnn2C)c(C)c1` (10 µM) gave a morphology score of -0.087. Also, the SARS-CoV-2 infection rate in test [2] is 109% (inactive).

`C1N2CN3CN1CN(C2)C3` [methenamine] (10 µM) came in with a morphology score in test [1] of 0.11. The SARS-CoV-2 infection rate in test [2] was 100% (inactive).

Regarding `O=C(O)/C=C/c1ccc(Cn2ccnc2)cc1` [ozagrel] (10 µM), in test [1], the morphology score amounted to 0.12. In test [2], the SARS-CoV-2 infection rate was 92% (inactive).

Turning to `NC(=O)c1ccc(I)c([N+](=O)[O-])c1` [iniparib] (10 µM), in test [1], the morphology score came to 0.0662. Moreover, the SARS-CoV-2 infection rate in test [2] was 106% (inactive).

In test [1], `COc1ccc2c(C)nc(Nc3nc(C)c(C)c(O)n3)nc2c1` [madrasin] (10 µM) registered a morphology score of 0.0439. Further, the SARS-CoV-2 infection rate in test [2] was 107% (inactive).

Turning to `O=C(OCC(O)CO)c1ccccc1Nc1ccnc2c(C(F)(F)F)cccc12` (centres undefined) [floctafenine] (10 µM), the morphology score in test [1] is -0.157. Further, in test [2], the SARS-CoV-2 infection rate is 106% (inactive).
